Measurements reported in PubChem BioAssay.
The source made the active and inactive calls.

Key:
[1] = compound effects on lung adenocarcinoma cell viability – A549, calcein-AM fluorescence, 48 h, basal, profiling panel (AID 1162); details: higher = more signal
[2] = compound effects on differentiated 3T3-L1 adipocyte viability – cell-based, 3T3-L1 adipocytes, calcein-AM fluorescence, 48 h, basal, profiling panel (AID 1163); details: 3T3-L1 adipocytes viability, higher = more signal
[3] = compound effects on hepatocellular carcinoma cell viability – HepG2, calcein-AM fluorescence, 48 h, basal, profiling panel (AID 1164); details: higher = more signal
[4] = compound effects on multiple myeloma cell viability – MM1S, calcein-AM fluorescence, 48 h, basal, profiling panel (AID 1165); details: higher = more signal;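 also: viability of MM1S multiple myeloma cells under basal unstimulated conditions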
[5] = calcein-AM signal in unstimulated myeloma cells – cell-based, calcein-AM fluorescence, 48 h, PK04 Diversity Set, profiling panel (AID 1166); details: RPMI8226 myeloma viability, higher = more signal;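 also: cells grown under basal conditions without added stimulus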
[6] = JC-1 mitochondrial signal, unstimulated HepG2 cells – cell-based, JC-1 fluorescence, 24 h, 100 nL compound, profiling panel (AID 1167); details: HepG2 mitochondrial potential, higher = more signal
[7] = JC-1 mitochondrial signal, unstimulated adipocytes – cell-based, JC-1 fluorescence, 3T3-L1 adipocytes, 24 h, 100 nL compound, profiling panel (AID 1168); details: JC-1 mitochondrial fluorescence, higher = more signal, called active from +8 up or from −8 down
[8] = JC-1 mitochondrial signal, unstimulated myeloma cells – cell-based, JC-1 fluorescence, RPMI8226, 24 h, 100 nL compound, profiling panel (AID 1169); details: JC-1 mitochondrial potential fluorescence, higher = more signal
[9] = JC-1 mitochondrial signal, unstimulated MM1S myeloma – cell-based, JC-1 fluorescence, 24 h, 100 nL compound, profiling panel (AID 1170); details: MM1S mitochondrial potential, higher = more signal
[10] = resazurin metabolic signal in A549 cells – cell-based, resazurin fluorescence, 24 h, PK04 Diversity Set, profiling panel (AID 1171); details: A549 viability, higher = more signal, called active from +8 up or from −8 down
Also: test concentration not given here.

Row | Compound | z-score [1] | z-score [2] | z-score [3] | z-score [4] | z-score [5] | z-score [6] | z-score [7] | z-score [8] | z-score [9] | z-score [10]
1 | O=C1c2ccccc2[C@@]2(Cc3ccccc3N(CC(F)(F)F)C2=O)[C@H](c2ccc(CO)cc2)N1C1CCCCC1 | -0.449 | 0.747 | -0.0145 | 0.129 | -1.27 | -0.0304 | 0.701 (inactive) | 1.06 | 0.933 | 0.304 (inactive)
2 | C=CC[C@]1(C(=O)O)N=C(c2ccc(OCCCO)cc2)O[C@H]1c1ccccc1N=[N+]=[N-] | 0.144 | 0.722 | -0.489 | -2.19 | -0.0144 | 0.0206 | 0.504 (inactive) | -0.837 | -0.783 | 0.909 (inactive)
3 | C=CCN1C(=O)[C@@]2(O[C@@H](CCn3cc([C@H](O)c4ccccc4)nn3)[C@H]([Si](C)(C)c3ccc(OC)cc3)[C@H]2C)c2cc(N3CCOC3=O)ccc21 | -0.873 | 3.06 | -1.2 | -1.81 | -1.93 | 1.09 | 1.92 (inactive) | -0.376 | 0.753 | -1.97 (inactive)
4 | COc1cc2c(cc1OC)CN(C(=O)[C@H]1[C@@H]3C(=O)O[C@@H](c4ccccc4)[C@@H](c4ccccc4)N3[C@@H](c3ccc(O)cc3)[C@]13C(=O)Nc1ccc(C#CC4(O)CCCCCC4)cc13)CC2 | 0.273 | -0.0218 | -0.155 | -0.369 | -0.66 | -1.37 | -0.263 (inactive) | -0.34 | 0.432 | 1.24 (inactive)
5 | NC(=O)NCC#Cc1ccc2c(c1)[C@]1(C(=O)N2)[C@H](c2ccccc2OCCO)N2[C@H](c3ccccc3)[C@H](c3ccccc3)OC(=O)[C@H]2[C@@H]1C(=O)N1CCN(c2ncccn2)CC1 | -0.525 | 0.932 | 0.238 | 0.147 | 0.598 | -1.48 | 1.08 (inactive) | -0.356 | -0.293 | 0.157 (inactive)
6 | COc1ccc([Si](C)(C)[C@@H]2[C@@H](CCO)O[C@]3(C(=O)N(Cc4ccc(NC(=O)[C@H](C)O)cc4)c4ccccc43)[C@H]2C)cc1 | -2.45 | 1.63 | -2.43 | -2.97 | -2.49 | -1.84 | 0.492 (inactive) | -1.12 | -0.492 | -2.95 (inactive)
7 | COc1cc([C@@H]2N[C@H](C(=O)O)Cc3c2[nH]c2ccccc32)cc(OC)c1OC | 0.937 | 1.05 | -0.793 | -0.0434 | 0.407 | -0.737 | -0.135 (inactive) | -0.663 | 0.639 | 0.455 (inactive)
8 | CCC1=C2CN(Cc3ccccc3Br)[C@@H]([C@@H](O)Cc3ccccc3)C2C=CCC1 (stereo not given in full) | 0.596 | 2.48 | 0.155 | -3.24 | -3.99 | 1.42 | -0.473 (inactive) | -0.981 | -2.18 | 1.07 (inactive)
9 | N#Cc1ccc(NN2C(C(O)CCc3ccccc3)C=CC3C(=O)N(c4ccccc4)C(=O)C32)cc1 (stereo not given) | 0.422 | -0.191 | 1.18 | 0.197 | -0.0961 | -0.256 | -0.0951 (inactive) | 0.245 | 0.419 | 0.197 (inactive)
10 | COC(=O)C1=C(C)N(Cc2ccccc2)c2c(C(=O)OC)c(C(=O)OC)c(C(=O)OC)c(=O)n2[C@@H]1c1ccccc1 | 0.943 | 0.338 | 0.244 | 0.24 | 0.327 | 1.12 | 0.633 (inactive) | -0.281 | -0.0899 | 0.524 (inactive)
11 | CCOC(=O)C[C@H]1[C@H](OC(=O)Cc2ccc3c(c2)OCO3)[C@@H](NC(=O)c2ccc3ccccc3c2)c2cc(OCCCO)ccc2N1C(=O)Cc1ccc(OC)cc1 | 1.55 | 1.08 | 1.56 | 0.956 | 0.41 | 1.66 | -0.14 (inactive) | -0.384 | -1.1 | -0.654 (inactive)
12 | CC(=O)NCCCC[C@@H]1NC(=O)[C@@H]2C[C@H](C(=O)NCc3ccc(F)cc3)[C@H](c3cccc(OCCO)c3)N2C1=O | 0.53 | 0.0222 | 0.64 | -0.0893 | -0.12 | -0.0575 | -0.568 (inactive) | -0.3 | -0.513 | -0.12 (inactive)
13 | CO[C@H]1COC(=O)[C@@H](C)NC(=O)CC=C[C@@H](C)[C@H](OC)COC(=O)CC=C[C@@H]1C | 0.606 | 0.518 | 0.468 | 0.377 | 0.771 | 1.44 | 1.86 (inactive) | -0.0629 | 1.06 | 0.775 (inactive)
14 | CCOC(=O)C[C@H]1[C@H](OC(=O)c2cc3ccccc3oc2=O)[C@@H](NC(=O)C2CCCCC2)c2cc(OCCCO)ccc2N1C(=O)c1ccc2ccccc2n1 | -0.133 | 0.536 | 0.312 | 0.0733 | -0.253 | 0.0115 | -0.734 (inactive) | 0.322 | -0.166 | 0.164 (inactive)
15 | [N-]=[N+]=NCc1ccccc1[C@H]1OC(c2ccc(OCCCO)cc2)=N[C@@]1(Cc1ccccc1N=[N+]=[N-])C(=O)NCc1ccccc1 | -0.741 | 0.236 | -0.946 | -2.4 | -3.8 | 0.37 | -0.296 (inactive) | -1.02 | -1.38 | 0.0642 (inactive)
16 | C[N+](C)(C)CCCCNC(=O)[C@@H]1C[C@@H]2C(=O)N3CCC[C@H]3C(=O)N2[C@@H]1c1cccc(OCCO)c1 | 0.668 | 1.05 | -0.954 | -0.732 | -0.179 | 0.428 | 0.971 (inactive) | 0.252 | 0.791 | -0.141 (inactive)
17 | COC(=O)[C@@]1(Cc2ccccc2)[C@H]2c3cc(C(=O)N4CCCC4)n(CCN4CNCC4=O)c3C[C@H]2CN1C(=O)c1ccccc1 | -0.626 | 0.337 | -0.509 | 0.312 | 0.261 | -0.314 | 0.251 (inactive) | -0.185 | -0.777 | 0.0269 (inactive)
18 | C=C[C@H](OC)[C@@H](OC(=O)Nc1ccc(SC)cc1)c1ccc(O)c(F)c1 | 0.137 | 0.0047 | -0.14 | -0.913 | -1.07 | -2.33 | 3.02 (inactive) | -1.09 | -0.75 | -0.538 (inactive)
19 | CC(C)N1CC=CC23O[C@@H]4/C=C\CCCOC(=O)C4[C@H]2C(=O)N(CCCCCO)[C@@H]3C1=O (stereo not given in full) | 0.196 | 1.24 | 0.791 | 1.64 | 0.0268 | 0.446 | 1.31 (inactive) | -0.197 | 0.599 | 0.929 (inactive)
20 | CO[C@H]1O[C@H](CO)[C@@H](OC(=O)Nc2ccc(Oc3ccccc3)cc2)[C@H](OC(=O)Nc2ccccc2-c2ccccc2)[C@H]1OC(=O)Nc1ccccc1-c1ccccc1 | -4.22 | 1.59 | -4.47 | -3.39 | -4.01 | -1.37 | 1.64 (inactive) | -0.646 | -1.81 | -4.85 (inactive)
21 | C=C(COC)/C(=C/C[C@@H](OC(=O)c1ccncc1)c1ccc(OCCO)cc1)c1cc(C(=O)OC)ccc1OC | 1.13 | 1.51 | 0.183 | -0.312 | 0.93 | 2.48 | 1.79 (inactive) | 0.116 | 0.487 | 1.6 (inactive)
22 | NC(=O)[C@H]1[C@@H]2C(=O)O[C@@H](c3ccccc3)[C@@H](c3ccccc3)N2[C@@H](c2ccc(O)cc2)[C@]12C(=O)Nc1ccc(C#CCCO)cc12 | -0.191 | -0.0912 | 0.0926 | -0.664 | 0.0381 | -1.59 | -0.699 (inactive) | -0.583 | 0.196 | -0.0774 (inactive)
23 | C[N+](C)(C)CCCC[C@@H]1NC(=O)[C@H]2C[C@@H](C(=O)NCc3ccc(F)cc3)[C@@H](c3cccc(OCCO)c3)N2C1=O | 0.191 | 1.01 | -0.676 | -1.04 | 0.366 | 1.79 | 1.06 (inactive) | -0.397 | 0.392 | 0.656 (inactive)
24 | O=C(NCC(F)(F)F)[C@@H]1c2ccccc2C(=O)N(Cc2ccccc2Cl)[C@H]1c1ccc(CO)cc1 | 1.25 | -0.0448 | 0.343 | 0.189 | -0.317 | 1.48 | -0.198 (inactive) | -0.65 | 0.499 | 1.26 (inactive)
